Laboratory results as given in PubChem BioAssay AID431 (Sanford-Burnham Center for Chemical Genomics, 2006).
Among all 63,000 compounds or so, about 1,100 (1.7%) were called active. The sample as a whole holds a higher share of actives than the screen did. Results with a measured potency or affinity are listed apart. Unmarked numbers belong to inactive results.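 The calls were made as follows: active = compounds whose percent cytotoxicity in the single-dose primary screen, scaled between solvent and toxic-drug controls, exceeds 50; inactive = the rest.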

Test: viability loss of HPDE-C7K cells – cell-based, fluorescence, HTS, primary screen (AID 431);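 also: 0% = DMSO solvent wells and 100% = doxorubicin-treated wells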
Conditions: HPDE-C7K KRASV12 cells, Alamar Blue viability, 48 h; at 10 µM; active compounds read high

| Compound | cytotoxicity |
| --- | --- |
| N#Cc1c(-c2ccco2)nc(SCC(=O)Nc2cccc(Cl)c2)[nH]c1=O | 17.5% |
| O=C(Nc1nc(-c2nc3ccccc3s2)cs1)c1ccco1 | 1.4% |
| CC(C)n1c(C(=O)OCC(=O)NCc2ccc3c(c2)OCO3)cc2sccc21 | 22.7% |
| CCN1C(=O)c2cccc3c(NC(=O)c4ccc5c(c4)OCCO5)ccc1c23 | 95.1% (active) |
| Cn1nnc2cc(C(=O)NC(C)(C)C)ccc21 | 3.4% |
| Cc1cccc(C)c1-n1nnnc1S(=O)(=O)Cc1ccccc1Cl | -1.5% |
| Cc1ccc(C2c3c(-c4ccccc4O)n[nH]c3C(=O)N2Cc2ccncc2)cc1 (stereo not given) | 8.5% |
| COc1ccc2c(C)nc(Nc3nc(C)cc(C)n3)nc2c1 | -1% |
| Cc1nc(Sc2nnnn2C)c2c3c(sc2n1)CCC3 | 68.5% (active) |
| OCCNc1ncnc2c1c(-c1ccccc1)c(-c1ccccc1)n2Cc1ccco1 | 21.6% |
| Cn1c(NCCCN2CCOCC2)nc2c1c(=O)n(Cc1ccc(Cl)cc1Cl)c(=O)n2C | 50.6% (active) |
| Cc1cc(NC(=O)c2c(F)c(F)c(F)c(F)c2F)no1 | -11.5% |
| Cc1ccc2nsnc2c1S(=O)(=O)N1CCN(C(=O)C2CCCO2)CC1 (stereo not given) | -15.6% |
| CCCNc1cc(=O)n(C)c(=O)n1C | 9.9% |
| Cc1n[nH]c(C)c1Cc1ccc(C(=O)O)cc1 | -13.2% |
| Cc1cccc(S(=O)(=O)C(C#N)c2nc3ccccc3nc2N2CCCC2)c1 (stereo not given) | -13.4% |
| COc1ccc(OC)c(-c2nnc(NC(=O)C(C)Sc3nncn3C)s2)c1 (stereo not given) | 4.7% |
| Cc1ccc(S(=O)(=O)c2c(C)nn(C(C)(C)C)c2OC(=O)c2cccs2)cc1 | 5% |
| COc1ccc(C(=O)n2cnc(N)n2)cc1 | 6.1% |
| CCOC(=O)CC(=O)Nc1nc2ccccc2s1 | -6.8% |
| Cc1cc(NC(=O)c2cnn3c(C(F)F)cc(C4CC4)nc23)no1 | 20.6% |
| OCCNCC(O)Cn1ccc2ccccc21 (stereo not given) | -4.4% |
| COc1cc([C@@H]2c3cc4c(cc3[C@H](O)[C@H]3COC(=O)[C@H]23)OCO4)cc(OC)c1OC | 70% (active) |
| COCCn1c(=N)c(C(=O)NCCc2ccccc2)cc2c(=O)n3cccc(C)c3nc21 | -1.7% |
| COc1cc(OC)cc(C(=O)NCc2n[nH]c(=S)n2-c2ccccc2)c1 | -3.1% |

| Compound | cytotoxicity |
| --- | --- |
| CC(C)n1nc(C(=O)Nc2nc3ccc(S(C)(=O)=O)cc3s2)c2ccccc2c1=O | 53.7% (active) |
| CC(c1ccco1)N(C(=O)C12CC3CC(CC(C3)C1)C2)c1ccccn1 (stereo not given) | -19.3% |
| Cc1cccc2cc(C#N)c(N3CCN(C)CC3)nc12 | 1.8% |
| O=C(COC(=O)c1c2c(nc3ccccc13)CCCC2)Nc1ccc2c(c1)OCO2 | 53.6% (active) |
| COc1ccc(-c2cc(-c3ccccc3O)[nH]n2)cc1OC | 61.1% (active) |
| O=C(C(Cc1ccccc1)n1cccc1)N1CCc2ccccc21 (stereo not given) | -1.9% |
| OC[C@H]1O[C@@H](n2cnc3c(NC4CCCC4)ncnc32)[C@H](O)[C@@H]1O | 3.7% |
| COc1ccc(-c2nnnn2-c2ccccc2OC)cc1 | 36.6% |
| Cc1ccc(NC(=O)NC2CCCCC2)cc1Cl | -4% |
| Brc1ccc(-c2nnc(-c3ccc4c(c3)OCO4)o2)o1 | -2% |
| O=c1c2ccccc2nc(-c2ccccc2)n1CCCn1ccnc1 | -22.7% |
| N#CC(C(=O)NC1CCCCC1)c1nc2ccccc2nc1N1CCOCC1 (stereo not given) | 13.7% |
| CCSc1nc2c(c(=O)[nH]c(=O)n2C)n1CC(O)COc1ccccc1C (stereo not given) | -11.9% |
| Cc1ccc(C)c(S(=O)(=O)C(C#N)c2nc3ccccc3nc2N2CCOCC2)c1 (stereo not given) | -1.1% |
| COc1cccc(-c2cnc(NCc3cc(Cl)ccc3O)n2C)c1 | -7.2% |
| CCOC(=O)c1[nH]c2c(c1C)C(=O)CC(c1ccc(F)cc1)C2 (stereo not given) | 58.4% (active) |
| CCOC(=O)NC(Nc1ncccn1)(C(F)(F)F)C(F)(F)F | -17.3% |
| COc1ccc2[nH]c(=O)c(CN(C(=O)COc3ccccc3)C(C)C)cc2c1 | -31.9% |
| OCCN1CCN(C(c2cccs2)c2ccc3cccnc3c2O)CC1 (stereo not given) | 83.8% (active) |
| O=C(Nc1ccc2c(c1)OCCO2)C1CCCN(S(=O)(=O)c2cnc[nH]2)C1 (stereo not given) | -1.8% |
| Cc1ccc2c(c1)c1ncnc(N3CCN(c4ccccc4)CC3)c1n2C | 9.4% |
| Cc1cc(C)c2ccc(N)nc2c1O | 121% (active) |
| COc1ccccc1C1c2c(oc3ccc(Cl)cc3c2=O)C(=O)N1c1cc(C)on1 (stereo not given) | -23.6% |
| O=c1[nH]c2ccccc2n1CCCN1CCN(C(c2ccccc2)c2ccccc2)CC1 | 31.4% |
| COc1ccc2[nH]c(=O)c(CN(Cc3ccco3)C(=O)c3ccccc3)cc2c1 | -1.9% |

| Compound | cytotoxicity |
| --- | --- |
| COc1ccc(-c2noc(CN(C)S(=O)(=O)c3ccc(Cl)cc3)n2)cc1OC | 27.5% |
| O=C(COc1cc(=O)n2c(n1)SCCC2)c1ccccc1 | -1.2% |
| CCOC(=O)Cn1cnc2c(nnn2Cc2ccc(Cl)cc2)c1=O | -1% |
| CCOC(=O)c1ccc(N2C(=O)CC(NC3CCN(C(=O)c4ccc(F)cc4)CC3)C2=O)cc1 (stereo not given) | -19.3% |
| O=C(CC1Sc2ccccc2NC1=O)Nc1cccc(C(=O)O)c1 (stereo not given) | 2.1% |
| CCOC(=O)c1c(C)oc2c1cc(O)c1ccccc12 | 14% |
| CCn1c(=N)n(CC(O)c2ccco2)c2ccccc21 (stereo not given) | -9.8% |
| COc1ccc(C(=O)c2c[nH]c3ccccc23)cc1 | 15.5% |
| CCCCOC(=O)CSc1nc(N)c(C#N)c(-c2ccc(OC)cc2)c1C#N | -26.1% |
| CCNC(=O)N1C(=O)C2(OCCO2)c2ccccc21 | -11.6% |
| CC(C)c1nnc(NC(=O)c2c(O)c3cccc4c3n(c2=O)CCC4)s1 | 49.4% |
| CCOC(=O)C1=CN(C)C=C(C(=O)OCC)C1c1ccsc1 | 6.2% |
| CCc1nnc(NC(=O)c2ccc(S(=O)(=O)N(CC)Cc3ccccc3)cc2)o1 | 33% |
| CCCSc1ccc2nc(NC(=O)OC)[nH]c2c1 | 63.4% (active) |
| COc1ccc(NS(=O)(=O)c2cc(C)ccc2C)cc1 | 35.3% |
| O=C(Nc1nccs1)C1CCN(S(=O)(=O)c2cccnc2)CC1 | -8.7% |
| COc1ccc(-c2nc(N)ncc2Oc2ccccc2Br)c(O)c1 | 3.7% |
| O=C(Nc1ccccc1N1CCCC1)c1ccc(Br)o1 | -3.3% |
| CCOC(=O)C1=C(N)n2c(s/c(=C\c3cccnc3)c2=O)=C(C(=O)OCC)C1c1cccnc1 (stereo not given) | -18.8% |
| O=C(O)CCC(=O)c1ccc2c(c1)OCCO2 | 1.9% |
| O=C(Nc1cccc(C(F)(F)F)c1)c1cccnc1N1CCN(CCO)CC1 | -13.4% |
| CCNc1sc(C(=O)c2cccs2)c(N)c1C#N | -11.8% |
| O=C(CSc1nc2sc3c(c2c(=O)n1-c1ccccc1)CCCC3)NCc1ccco1 | 71.9% (active) |
| CC1=C(C(=O)Nc2ccccc2)C(c2ccco2)C(C#N)=C(SCC(=O)OC(C)C)N1 (stereo not given) | 49.2% |
| Cc1ccc(N2CCN(CC(O)COC3CCCCC3)CC2)cc1 (stereo not given) | 42.6% |

| Compound | cytotoxicity |
| --- | --- |
| Cc1cccn2c(=O)c(/C=N/O)c(N3CCCCC3)nc12 | 3.4% |
| CC(C)(NO)/C(=N/O)c1ccc(Br)cc1 | -3.6% |
| COc1ccc(N2CSC3=C(C#N)C(c4ccc(OC)c(OC)c4)CC(=O)N3C2)c(OC)c1 (stereo not given) | -12% |
| Cc1ccc(-c2cc(-c3ccc(C)o3)nc(N)c2C#N)cc1 | -2.5% |
| CCCCOc1ncnc2c1[nH]c1ccc(F)cc12 | 5% |
| Cn1c(NCCCN2CCOCC2)nc2c1c(=O)n(Cc1ccc(Cl)cc1)c(=O)n2C | 28.8% |
| Cc1cc(NC(=O)CSc2nnc3c(C)cc4c(C)ccc(C)c4n23)no1 | 70.6% (active) |
| COc1ccc2nc(NC(=O)c3cnccn3)sc2c1 | 4.7% |
| COc1ccccc1-c1nnc(Nc2nc3c(OC)cccc3s2)o1 | 56.1% (active) |
| COc1ccc(S(=O)(=O)Cc2ccc(C(=O)N3CCN(C(=O)c4ccco4)CC3)o2)cc1 | 1.6% |
| Cc1nnc(SCCn2c(N3CCN(C)CC3)nc3c2c(=O)n(C)c(=O)n3C)s1 | 3.6% |
| COc1cc2c3c(c1)C1(C(=O)N3C(C)(C)C=C2C)C(C#N)=C(N)Oc2cc(O)ccc21 (stereo not given) | -21.4% |
| CCOc1ccc(S(=O)(=O)Nc2cccc(Cl)c2)cc1 | 65% (active) |
| Cc1ccc(-c2noc(CCC(=O)N3CCCC3)n2)cc1 | -6.9% |
| N#CC1=C(N)NC(SCc2ccccc2)=C(C#N)C12CCCCC2 | 78.5% (active) |
| O=C(C1CC1)N1CCc2cc(Br)cc(S(=O)(=O)NCCCN3CCCC3)c21 | 1.3% |
| COC(=O)C1(CCSC)NC(c2ccccc2OC)C2C(=O)N(C)C(=O)C21 (stereo not given) | 8% |
| COc1ccc(CN(Cc2ccccn2)C(=O)CN2C(=O)COc3ccccc32)cc1 | -15.4% |
| COc1ccc(C2C3=C(Nc4ncnn42)c2ccccc2CC3)cc1OC (stereo not given) | 50.3% (active) |
| O=c1c2ccccc2c(/C=N/c2ncn[nH]2)c(O)n1Cc1ccccc1 | 17.3% |
| CCN(C(=O)c1ccc(C(C)(C)C)cc1)c1nnc(Cn2nnc3ccccc32)s1 | 88.4% (active) |
| CC(C)(O)C1=NOC(c2ccccc2)C1 (stereo not given) | 6.7% |
| CCOC(=O)c1ccccc1NC(=O)CN(c1ccccc1OC)S(C)(=O)=O | -1.1% |
| CC(C)CCn1c(SCC(N)=O)nc2c1c(=O)n(C)c(=O)n2C | -10.1% |
| Cc1ccccc1Cn1ccc(NC(=O)c2cc3nc(-c4ccco4)cc(C(F)(F)F)n3n2)n1 | 61.3% (active) |
